High-throughput results as filed in PubChem BioAssay.
Shown are actives, neighbours in structure and some others; about 2% of the full set was active somewhere.
GALR2 blocker = GALR2 antagonists in receptor-expressing cells, primary screen | 140,000 tested, 0.39% active | antagonist mode | inhibition, % at 4 µM; in the data active = inhibition above about 27%;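 note: cells stimulated with galanin 1-16 at roughly its EC80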
PLAP activator = PLAP enzyme activators, biochemical, luminescence, HTS. purified PLAP enzyme, luminescent substrate read-out; hits give high values. activation fold at 20 µM. 96,000 tested, 1.2% active. AID 696, 2007; in the data active = activation fold above about 2
GALR2 ag = GALR2 receptor agonists, primary screen, cell-based; Galanin receptor type 2 (Homo sapiens), O43603; 140,000 tested, 0.48% active; GALR2-expressing cells, agonist activation read-out; activation, % (no concentration beside the values); in the data active = activation above about 5%, passing the limit was not always enough
S1P2 ag = S1P2 receptor agonists, primary screen, cell-based. Sphingosine 1-phosphate receptor 2 (Homo sapiens), O95136. S1P2-expressing cell line, agonist reporter read-out. activation, % at 4.5 µM. 97,000 tested, 0.46% active; in the data active = activation above about 16%
Target sequence (O95136 whole entry, looked up): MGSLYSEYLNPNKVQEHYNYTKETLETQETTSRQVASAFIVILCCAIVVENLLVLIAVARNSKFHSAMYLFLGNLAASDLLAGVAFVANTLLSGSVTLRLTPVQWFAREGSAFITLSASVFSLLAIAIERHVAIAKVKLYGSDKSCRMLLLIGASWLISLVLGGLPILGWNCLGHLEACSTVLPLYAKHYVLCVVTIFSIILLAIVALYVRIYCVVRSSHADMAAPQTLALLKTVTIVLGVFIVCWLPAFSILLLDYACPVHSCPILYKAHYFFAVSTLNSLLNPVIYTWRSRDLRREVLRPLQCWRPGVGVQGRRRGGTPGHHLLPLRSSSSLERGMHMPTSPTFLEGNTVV
S1P2 blocker = human S1P2 receptor antagonists, primary screen, cell-based; inhibition, % at 5 µM; cell-based S1P2 antagonist assay, inhibition at 5 uM; AID 736, 2007; Sphingosine 1-phosphate receptor 2 (Homo sapiens), O95136; 97,000 tested, 0.21% active; in the data active = inhibition above about 45%;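 note: CRE beta-lactamase reporter cells expressing human S1P2 stimulated with S1P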
Hits are given with their value; - = inactive; . = not tested or not shown.

SMILES	GALR2 blocker	PLAP activator	GALR2 ag	S1P2 ag	S1P2 blocker
Cc1ccc(/C(O)=C2/C(=O)C(=O)N(CCCn3ccnc3)C2c2ccccn2)cc1 (configuration not stated)	-	-	-	-	-
NC(CC(=O)O)c1ccc(Br)cc1 (configuration not stated)	-	.	-	.	.
O=C(COC(=O)c1cc(-c2cccc3ccccc23)nc2ccccc12)NC1CCS(=O)(=O)C1 (configuration not stated)	-	.	-	.	.
CCN1CCN(Cc2cccc(Oc3ccccc3)c2)CC1	-	2.2	-	-	-
Cc1cccc2sc(NNC(=O)c3ccc(S(=O)(=O)N4CCCC(C)C4)cc3)nc12 (configuration not stated)	-	.	5.2	.	.
Cn1c(SC2=CS(=O)(=O)c3ccccc32)nc2ccccc21	-	-	-	-	62
NC(=O)c1sc2nc(-c3ccco3)ccc2c1N	-	-	-	-	-
Cc1ccc(NC(=O)CCC(=O)NNC(=O)c2cccs2)cc1C	-	2	-	-	-
Cc1ccc(C(=O)N[C@H](C(=O)OCc2cc(=O)oc3cc(C)ccc23)C(C)C)cc1	-	.	-	.	.
CCCN(CCC)C1=CC(=[N+]2CCCC2)CC(C)(C)C1	-	.	-	.	.
CC(C)OCCCNC(=O)CCSc1ccc(Cl)cc1	-	-	-	-	-
c1ccc2[nH]c(CSc3ncnc4c3oc3ccccc34)nc2c1	-	-	-	32	-
N#C/C(=C\c1ccc(OC(=O)c2cccs2)cc1)c1nc2ccccc2[nH]1	-	.	-	.	.
CCOC(=O)c1cc2ccc(OC)c(OC)c2c(=O)s1	-	-	-	109	-
CCc1ccc(OCC(=O)Nc2cccc3c2CCCC3)cc1	-	.	-	.	.
Cc1nc2nc(-c3ccc(Cl)cc3)[nH]n2c(=O)c1C	-	-	-	-	-
COc1ccc(C(=O)CSc2ncn[nH]2)cc1OC	-	2.1	-	-	-
COc1ccc(-n2c(SCC(=O)NNC(=O)c3ccccc3C)nnc2-c2ccncc2)cc1	-	2.1	-	-	-
CCNC(=S)N/N=C/c1c(C)nn(-c2cccc(Cl)c2)c1Cl	-	.	-	.	.
COc1cccc(C2C3=C(CCCC3=O)Nc3nc(-c4cc(OC)c(OC)c(OC)c4)nn32)c1 (configuration not stated)	-	-	-	17	-
CCOc1ccc(N(C(C)=O)c2nc(C)cc(C)c2C#N)cc1	-	.	-	-	-
COc1cc(CSc2ncn[nH]2)c(OC)cc1CSc1ncn[nH]1	-	-	-	-	-
O=c1oc2cc(O)ccc2c2oc3cc(O)ccc3c12	-	.	-	.	.
CCn1c(SCc2nc3sc(C(=O)O)c(C)c3c(=O)[nH]2)nc2ccccc21	-	2.3	-	-	-
O=C(c1ccc(F)cc1)C(CN1CCOCC1)c1ccccc1 (configuration not stated)	32	-	-	-	-
SMILES	GALR2 blocker	PLAP activator	GALR2 ag	S1P2 ag	S1P2 blocker
CNC(=O)c1cc2c(=O)n3cc(C)ccc3nc2n(C(C)C)c1=N	-	-	16	18	-
Cc1nc(SCc2nc3ccccc3[nH]2)c2oc3ccccc3c2n1	-	-	-	23	-
Cc1cccc(N(CC(=O)NC2CCCC2)C(=O)CCCC(=O)Nc2ccccn2)c1	-	2	-	-	-
CCn1c(=S)[nH]c2ccccc21	-	2.1	-	-	-
O=C(NNC1=C(C(=O)C(F)(F)F)CCC1)c1ccccc1Cl	-	2.1	-	-	-
Fc1ccc(CSc2ncnc3c2oc2ccccc23)cc1	-	.	-	.	.
Cc1cc(-c2cc(-c3ccc(Cl)cc3)nc(N)c2C#N)co1	-	-	9.9	19	-
COc1ccc2nc(Nc3nc(CSc4nnc(C)s4)cc(=O)[nH]3)nc(C)c2c1	-	.	-	.	.
Cc1ccc2c(C)nc(Nc3nc(CSc4nc5ccccc5[nH]4)cc(=O)[nH]3)nc2c1	-	2.2	-	-	-
CCCNC(=O)c1c(N)n(-c2cc(OC)cc(OC)c2)c2nc3ccccc3nc12	-	-	14	.	.
Cc1ccc(C(=O)NNC(=O)C2CCN(Cc3ccccc3)CC2)cc1	-	2.1	-	-	-
O=C(c1ccccc1)c1cc2ccc(O)cc2oc1=O	-	-	-	-	-
O=C(CSc1ccc(-c2ccco2)nn1)c1ccccc1	-	.	-	.	.
COc1cc2nc(NCC3CCCO3)n3nc(-c4cccnc4)nc3c2cc1OC (configuration not stated)	-	2	-	-	-
COc1cc2c(cc1OC)-c1cc(NC3CCCCCC3)nc(=O)n1CC2	-	-	-	42	-
COc1ccc2cc(C(=O)NCCO)sc(=O)c2c1OC	-	.	-	-	-
COC(=O)/C=C1/S/C(=N/NC(=O)c2ccccc2)NC1=O	-	-	-	-	-
CS(=O)(=O)c1nc(-c2ccccc2)cc(C(F)(F)F)n1	54	.	-	.	.
O=C(Nc1ccc(N2CCN(C(=O)c3ccco3)CC2)c(Cl)c1)c1cc2ccccc2o1	-	-	-	-	65
Cn1c(Cc2cccs2)nnc1SCc1nc2ccccc2[nH]1	-	2	-	.	.
Cc1c(OC(=O)CNC(=O)OC(C)(C)C)ccc2c3c(c(=O)oc12)CCC3	-	-	-	-	-
CCOCCCn1c(-c2ccc(Cl)cc2)n[nH]c1=S	-	2.4	-	-	-
O=C(c1cc2ccccc2o1)N1CCN(c2ccccc2Cl)CC1	-	-	-	-	-
CCCCNc1ccc2nsnc2c1[N+](=O)[O-]	-	.	-	.	.
Cc1occc1C(=O)NNC(=O)NC12CC3CC(CC(C3)C1)C2	-	-	-	-	-
SMILES	GALR2 blocker	PLAP activator	GALR2 ag	S1P2 ag	S1P2 blocker
O=C(NNc1ccccn1)C(=O)NNS(=O)(=O)c1ccc(Cl)cc1	-	2.4	-	-	-
Cc1nn(Cc2c(F)c(F)c(F)c(F)c2F)c(C)c1NC(=O)c1cccc(COc2ccccc2Cl)c1	-	-	-	-	-
CN(C)c1nc(N(C)C)nc(N(C#N)CN2C(=O)c3ccccc3C2=O)n1	-	.	-	.	.
CCOC(=O)N1CCC(NC(=O)CCc2c(C)nc3ncnn3c2C)CC1	-	-	-	-	-
CCN1CCN(Cc2cccc(Oc3ccc(Cl)cc3)c2)CC1	-	-	-	-	-
COc1cc2c(cc1OC)-c1cc(N3CCCCCC3)nc(=O)n1CC2	-	-	-	36	-
O=C(O)c1ccc(CSc2ncn[nH]2)cc1	-	-	-	-	-
CCCCCC(=O)NNC(=O)c1ccc(F)cc1	-	.	-	.	.
Cc1nn(Cc2cccc(F)c2)c(C)c1NC(=O)c1ccc(COc2ccccc2Cl)cc1	-	2	-	-	-
COc1ccc(-n2c(N)c(C(=O)NCC3CCCO3)c3nc4ccccc4nc32)c(OC)c1 (configuration not stated)	-	2	-	-	-
